Measured values taken from PubChem BioAssay (NCATS).
“And” between values parts separate entries of the source, which are not always exact repeats. Equal values may be shown once. Results filed as inconclusive are left out. Some structures have more than one record in an assay (separate samples or runs), and their calls can disagree. The source made the active and inactive calls. Calls follow the shape of the dose curve; as a rule, active = well fitted curve in the direction sought with a large enough effect; inconclusive = small, poorly fitted or top-dose-only effect, or another doubt; inactive = no such curve, though single readings can be large; an effect the other way counts as inactive or inconclusive.

Columns and labels:
[1] = molecular target: Cytochrome P450 2C19 (Homo sapiens) (UniProt P33261); assay: qHTS Assay for Inhibitors and Substrates of Cytochrome P450 2C19 (AID 899); also: nearly all actives have a fitted effect of over 60% in size; also: potency is read from the fitted curve at half-maximal effect
How it was run: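 5 nM human CYP2C19 with 10uM Luciferin-H EGE (at KM) in 50mM KPO4, compound preincubated 10 min at 37C, then NADPH regeneration for 60 min at 37C. Luciferin read by luminescence after detection reagent; normalized to 57uM ketoconazole as full inhibition.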

[2] = Confirmation and Secondary Assay for Modulators of Hemoglobin Beta Chain Splicing at IVS2 654 locus (AID 910);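 also: HeLa cells stably carrying EGFP split by mutant beta-globin IVS2-654 intron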
How it was run: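 HeLa cells stably expressing EGFP interrupted by β-globin IVS2-654 intron, seeded overnight in Opti-MEM/2% FCS, then treated 2 days at 37 °C. Restored splicing read as total peak GFP intensity per well by laser scanning cytometry (488 nm excitation, 500–520 nm emission); 500 nM antisense PNA as control.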

[3] = qHTS Assay for Identification of Small Molecule Antagonists for Thrombopoietin (TPO) Signaling Pathway (AID 918); settings: TPO-dependent cell signaling reporter, antagonist mode; also: potency is read from the fitted curve at half-maximal effect; nearly all actives have a fitted effect of over 60% in size
Method: NIH Molecular Libraries Screening Centers Network [MLSCN]
NIH Chemical Genomics Center [NCGC]
The thrombopoietin (TPO) signaling pathway was assayed in murine Ba/F3 cells stably transfected with the human TPO receptor and a luciferase reporter gene controlled by the Glycoprotein IIb promoter (provided by Axxam). BaF3 cells are an IL-3-dependent pro B cell line that upon TPO stimulation, undergo cell division and induce the megakaryocyte marker, Glycoprotein IIb. The assay was screened at the EC50 of TPO (26 pM) to identify inhibitors of the pathway.
NCGC Assay Protocol Summary:
Cells were maintained at 37 C and 5% CO2in RPMI with 10% fetal bovine serum, 0.5 ng/mL murine IL-3, 100U/ml penicillin and 100 ug/ml streptomycin. Prior to plating, cells were incubated overnight in medium without IL-3. Cells were plated at 250 cells/5uL/well into white solid 1536-well plates, 23 nL of compounds were delivered by a pin tool, and 1 uL of TPO (26 pM final concentration in IL-3 deficient medium) was added. Following 24 hrs of incubation at 37 C and 5% CO2, 4 uL of Steadylite detector mix (PerkinElmer) was added, the plates incubated at room temperature for 10 min and luminescence was measured for 10 s and 2X binning by a ViewLux detector (Perkin Elmer).

[4] = Confirmation and Secondary Assay for Modulators of Hemoglobin Beta Chain Splicing at IVS2 705 locus (AID 930);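 also: HeLa cells stably expressing the EGFP-705 splicing reporter; GFP fluorescence per well restored by corrected splicing of the IVS2-705 intron in EGFP; series mostly up to about 46 µM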
How it was run: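 HeLa IVS2-705 EGFP reporter cells, 500/well, compound 2 d at 37C; correct splicing yields fluorescent EGFP. Control: 500 nM antisense PNA. Read-out: total peak GFP intensity.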

[5] = molecular target: Pyruvate kinase (Leishmania mexicana) (UniProt Q27686); assay: qHTS Validation Assay for Inhibitors of Leishmania Mexicana Pyruvate Kinase (AID 945); also: potency is read from the fitted curve at half-maximal effect
How it was run: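 Eight-point qHTS titrations; enzyme 0.2 nM LmPYK (E451W mutant); substrates 0.5 mM PEP, 0.1 mM ADP; 7 mM MgCl2; 1 h room temperature; PKLight luminescence normalized to neutral control.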

[6] = molecular target: Muscarinic acetylcholine receptor M1 (Rattus norvegicus) (UniProt P08482); assay: qHTS Assay for Antagonists of Acetylcholine Muscarinic M1 Receptor: Kinetic Measurement of Intracellular Calcium Response (AID 943); also: series mostly up to about 35 µM; nearly all actives have a fitted effect of over 75% in size
How it was run: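 CHO cells expressing rat M1 receptor, Fluo-4 loaded, preincubated 10 min with compound, then stimulated with EC80 carbachol (100 nM final). Kinetic calcium fluorescence over 4 min; response taken as peak over basal signal.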

[7] = molecular target: Muscarinic acetylcholine receptor M1 (Rattus norvegicus) (UniProt P08482); assay: qHTS Assay for Antagonists of Acetylcholine Muscarinic M1 Receptor: Measurement of IP-One Response (AID 944); also: nearly all actives have a fitted effect of over 75% in size
How it was run: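 CHO cells stably expressing rat M1, pretreated 10 min with compound, then stimulated 30 min with carbachol at EC80 (200 nM) in LiCl-containing buffer pH 7.4; IP1 accumulation read by HTRF competition (665/620 nm).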

[8] = qHTS Assay for Identification of Small Molecule Agonists for Thrombopoietin (TPO) Signaling Pathway (AID 917); also: potency is read from the fitted curve at half-maximal effect
How it was run: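 Activators of TPO signaling were sought in murine Ba/F3 cells transfected with the human receptor, using a luciferase gene driven by the Glycoprotein IIb promoter; 24-hr compound exposure at 37 C alongside 26 pM TPO, in IL-3-free medium.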

[9] = Cell Viability - LYMP2-001 (AID 921);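 also: series mostly up to about 92 µM; cells exposed to compound for 24 h at 37 °C; nearly all actives have a fitted effect of over 70% in size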
How it was run: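 CellTiter-Glo luminescence (intracellular ATP) after 24 hr compound exposure at 37 C, 2500 lymphoblastoid cells/well in complete medium. AC50 fitted with standard Hill equation; tetraoctylammonium bromide positive control.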

Measured: Potency

Sequence of Cytochrome P450 2C19 (Homo sapiens) (P33261 whole entry, looked up): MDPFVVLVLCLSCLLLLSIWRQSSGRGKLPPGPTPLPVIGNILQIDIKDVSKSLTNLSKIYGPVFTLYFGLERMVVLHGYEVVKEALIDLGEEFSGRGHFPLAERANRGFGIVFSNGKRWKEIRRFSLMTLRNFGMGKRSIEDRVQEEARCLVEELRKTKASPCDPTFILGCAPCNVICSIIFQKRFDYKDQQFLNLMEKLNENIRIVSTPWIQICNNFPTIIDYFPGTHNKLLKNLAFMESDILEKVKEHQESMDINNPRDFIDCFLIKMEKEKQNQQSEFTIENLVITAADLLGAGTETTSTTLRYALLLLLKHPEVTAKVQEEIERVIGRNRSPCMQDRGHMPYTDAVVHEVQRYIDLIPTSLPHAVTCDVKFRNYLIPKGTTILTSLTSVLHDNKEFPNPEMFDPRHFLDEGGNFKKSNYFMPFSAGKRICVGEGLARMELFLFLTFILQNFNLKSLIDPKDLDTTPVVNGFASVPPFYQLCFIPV
Sequence of Pyruvate kinase (Leishmania mexicana) (Q27686 2-499 E452W): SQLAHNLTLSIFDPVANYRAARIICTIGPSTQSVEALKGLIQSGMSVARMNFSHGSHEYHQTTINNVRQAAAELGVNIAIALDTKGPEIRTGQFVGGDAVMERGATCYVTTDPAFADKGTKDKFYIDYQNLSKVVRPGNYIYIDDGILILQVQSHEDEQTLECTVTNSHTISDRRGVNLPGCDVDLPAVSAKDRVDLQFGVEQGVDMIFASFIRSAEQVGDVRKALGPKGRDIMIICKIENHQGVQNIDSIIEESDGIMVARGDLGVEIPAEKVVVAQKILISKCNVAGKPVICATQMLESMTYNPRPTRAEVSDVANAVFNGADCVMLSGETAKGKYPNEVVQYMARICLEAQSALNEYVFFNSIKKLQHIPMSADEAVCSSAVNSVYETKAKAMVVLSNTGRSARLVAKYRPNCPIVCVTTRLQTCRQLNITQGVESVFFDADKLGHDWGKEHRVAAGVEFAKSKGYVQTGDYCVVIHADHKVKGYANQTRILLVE
Sequence of Muscarinic acetylcholine receptor M1 (Rattus norvegicus) (P08482 whole entry, looked up): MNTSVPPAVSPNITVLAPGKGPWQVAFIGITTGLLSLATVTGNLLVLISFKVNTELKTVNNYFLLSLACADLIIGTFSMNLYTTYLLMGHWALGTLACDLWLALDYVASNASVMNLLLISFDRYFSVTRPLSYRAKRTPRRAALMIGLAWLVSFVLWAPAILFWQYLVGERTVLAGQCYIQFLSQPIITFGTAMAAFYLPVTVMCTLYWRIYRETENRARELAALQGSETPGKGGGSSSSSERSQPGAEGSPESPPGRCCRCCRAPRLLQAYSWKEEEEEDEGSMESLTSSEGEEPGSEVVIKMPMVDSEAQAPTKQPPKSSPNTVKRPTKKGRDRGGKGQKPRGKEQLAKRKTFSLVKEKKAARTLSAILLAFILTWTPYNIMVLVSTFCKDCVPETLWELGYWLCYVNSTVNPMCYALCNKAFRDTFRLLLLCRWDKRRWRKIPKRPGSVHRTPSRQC

Clc1ccccc1C(c1ccccc1)(c1ccccc1)n1ccnc1
inactive: [2] | [4] | [5]
active: [1] 10 µM | [3] 12.6 µM

O=C1N(c2ccccc2)c2ccccc2C1(Cc1ccncc1)Cc1ccncc1
inactive: [6] | [7] | [5]
active: [1] 3.16 µM and 199 nM

Clc1ccc(C(c2ccccc2Cl)C(Cl)Cl)cc1 (stereo unspecified)
inactive: [2] | [8] | [9] | [4] | [5]

NC(=O)OCC(COC(N)=O)c1ccccc1
inactive: [1] | [8] | [7] | [5]

CC(C)C(=O)Nc1ccc([N+](=O)[O-])c(C(F)(F)F)c1
inactive: [2] | [8] | [9] | [4] | [5]

CN(C)CCCN1c2ccccc2CCc2ccc(Cl)cc21
inactive: [1] | [2] | [4] | [5]

COc1ccc2[nH]cc(CCNC(C)=O)c2c1
not listed: [1] | [3] | [6]
inactive: all other assays above

COc1ccc2c(c1)c(CC(=O)O)c(C)n2C(=O)c1ccc(Cl)cc1
inactive: [1] | [2] | [8] | [4]

Nc1ccn([C@H]2CC[C@@H](CO)O2)c(=O)n1
not listed: [1] | [3]
inactive: all other assays above

Nc1c2c(nc3ccccc13)CCCC2
inactive: [2] | [8] | [9] | [4] | [5]

O=c1[nH]cc(F)c(=O)[nH]1
inactive: [1] | [9] | [4] | [5]

CS(=O)(=O)Nc1ccc([N+](=O)[O-])cc1Oc1ccccc1
inactive: [1] | [2] | [8] | [4]

NS(=O)(=O)c1cc2c(cc1Cl)NCNS2(=O)=O
inactive: [2] | [8] | [9] | [4] | [5]

CCOC(=O)c1ncn2c1CN(C)C(=O)c1cc(F)ccc1-2
inactive: [1] | [8] | [5]

O=c1c(-c2ccc(O)cc2)coc2cc(O)cc(O)c12
active: [8] 1.58 µM | [5] 12.6 µM
inactive: [2] | [9] | [4]
inactive and 20 µM (active): [1]
